Test results: PubChem BioAssay (NCATS)
Records with an inconclusive call do not appear. Where a call stands in place of a potency, no number is given. Active and inactive are the calls of the source. Calls come from the whole dose curve; as a rule, active = well fitted activation curve with a large enough effect; inconclusive = small, poorly fitted or top-dose-only effect; inactive = flat fitted curve, though single readings scatter.

Target: Cellular tumor antigen p53 (Homo sapiens) (UniProt P04637)
Experiment: Primary qHTS for small molecule compounds that upregulate eGFP-tagged delta133p53alpha (in C-terminal) cells. (AID 2060324)
Conditions: NCI-H358 delta133p53alpha-eGFP (C-terminal tag), GFP fluorescence imaging, 24 h; series mostly up to 57.5 µM
Text: Assay Development and Screening Technology
National Center for Advancing Translational Sciences (NCATS),
National Institute of Health (NIH), Rockville, Maryland
Cellular senescence (CS) is one of the hallmarks of aging and age-related diseases. Senescent cells are characterized by an irreversible growth arrest, an increase in senescence-associated beta-galactosidase (SA-beta-gal) activity and p16INK4a expression, an activation of the DNA damage response pathways, and the emergence of a senescence-associated secretory phenotype (SASP).
Delta133p53alpha, a human/primate-specific p53 protein isoform, delays or inhibits the induction of CS and SASP in various types of human cells, including progeria-derived fibroblasts, primary normal astrocytes, and CD8+ T lymphocytes. Induction of delta133p53alpha with small molecule compounds may provide therapeutic opportunities for inhibition of senescence/SASP-associated pathologies in progeria syndromes, astrocyte-mediated neuroprotection in neurodegenerative diseases, and possibly prevention and treatment of a wider range of senescence- and aging-associated diseases.
Here we report the development and validation of a cell-based quantitative high throughput screening (qHTS) assay in 1,536-well format. This qHTS assay uses the NCI-H358 cell line with doxycycline-inducible expression of enhanced green fluorescent protein (eGFP)-tagged delta133p53alpha, which allows efficient and highly quantitative measurement of the protein levels.
PROTOCOL TABLE (as described by Inglese J, Shamu CE and Guy RK. 2007)
SEQUENCE No. (e.g., 1, 2, 3, etc.); […] (e.g., Cells, Incubation, Reagent, etc.); VALUE; DESCRIPTION.
1; Cells; 4uL; 800 doxycycline treated cells / well in doxycycline-free media, 1536-well black, clear-bottom low base Aurora microplates.
2; Compounds; 23 nL; Kalypsis pin tool (Wako) equipped with 1536-well pin heads, 5-azacytidine positive control.
3; Incubation; 24 hr; 37C, 5% CO2; 95% relative humidity.
4; Aspiration; 1x; BioTek EL406 washer dispenser (Agilent).
5; Fixing; 3.5% paraformaldehyde, BioTek EL406 washer dispenser (Agilent).
6; Washing; 1x PBS; BioTek EL406 washer dispenser (Agilent).
7; Nuclei staining; 1:1000 dilution of Hoechst 33342 (Thermofisher), BioTek EL406 washer dispenser (Agilent).
8; Incubation; 20 min; in the dark at room temperature.
9; Washing; 2x, 1x PBS (ThermoFisher), BioTek EL406 washer dispenser (Agilent).
10; Reagent; 10 uL; 1x PBS per well, sealed with clear adhesive tape.
11; Detection; Fluorescence, Acumen eX3 laser scanning cytometer (STP Labtech), GFP filters […].
NOTES (numbers refer to sequence numbers above).
1. NCI-H358 cells expressing eGFP-tagged delta133p53alpha were grown in T75 culture flasks and treated with doxycycline for 24h, at 10 ng/ml for eGFP-D133p53a cells (N-terminal cell) and 100 ng/ml for D133p53a-eGFP cells (C-terminal cells). Cells were trypsinized, counted using a Counted 3 Automated Cell Counter (Thermo Fisher), and diluted to a concentration of 200,000 cells/ml. A Multidrop Combi Reagent Dispenser (ThermoFisher) was used to dispense 800 cells/well in […] of doxycycline-free media, into 1536-well black/clear bottom low base plates (AuroraMicroplates).
2. After plating cells, 23 nl of compound library, DMSO vehicle control or positive control (5-azacytidine) were transferred by Pin Tool (Wako). The plate map layout was the same for each plate: (column 1) non-doxycycline treated cells + DMSO vehicle control; (column 2) doxycycline treated cells + DMSO vehicle control baseline; (column 3) doxycycline treated cells + positive control 57.5 uM final concentration 5-azacytidine; (column 4) doxycycline treated cells + serial dilution of 5-azacytidine, 16-point 1:2 titration spanning 1.8 nM to […] final concentration; (columns 5-48) doxycycline treated cells + titration of library compounds.
3. Cells were incubated at 37 °C, 5 % CO2, 95% RH with breathable metal lid for 24h.
4-10. […] […]
Potency is the fitted concentration of half-maximal effect.

Cellular tumor antigen p53 (Homo sapiens), sequence (P04637 whole entry, looked up): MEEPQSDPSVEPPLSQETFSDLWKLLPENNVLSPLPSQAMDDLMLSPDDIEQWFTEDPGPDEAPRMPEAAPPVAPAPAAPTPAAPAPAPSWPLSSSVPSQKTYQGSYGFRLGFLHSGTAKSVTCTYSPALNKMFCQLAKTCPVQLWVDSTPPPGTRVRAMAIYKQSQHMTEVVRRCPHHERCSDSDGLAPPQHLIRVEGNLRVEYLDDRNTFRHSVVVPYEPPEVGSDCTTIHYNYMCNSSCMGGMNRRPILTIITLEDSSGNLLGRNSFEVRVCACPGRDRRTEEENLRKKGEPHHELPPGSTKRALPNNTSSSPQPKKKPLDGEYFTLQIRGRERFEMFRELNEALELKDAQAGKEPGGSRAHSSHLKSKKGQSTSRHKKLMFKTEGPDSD

Row | Structure (SMILES) | Potency
1 | CC(=O)N[C@H](C(=O)O)C(C)(C)SN=O | inactive
2 | CC(=O)NNC(=O)N1Cc2ccccc2Oc2ccc(Cl)cc21 | inactive
3 | O=C(O)CCC/C=C\C[C@@H]1[C@@H](/C=C/[C@H](O)C2Cc3ccccc3C2)[C@@H](F)C[C@@H]1O | inactive
4 | CCO/C([O-])=N/c1c[n+](N2CCOCC2)no1 | inactive
5 | CC(C[N+](C)(C)C)OC(N)=O (stereo not given) | inactive
6 | CN1CCN(CC(=O)N2c3ccccc3C(=O)Nc3cccnc32)CC1 | inactive
7 | COc1ccc(-c2cc(=O)c3c(O)c(OC)c(OC)cc3o2)cc1O | inactive
8 | CN1[C@@H](CC(=O)c2ccccc2)CCC[C@H]1C[C@H](O)c1ccccc1 | inactive
9 | Cc1ccc(O)c(N=Nc2ccccc2)n1 | inactive
10 | COc1ccc(C2CNC(=O)C2)cc1OC1CCCC1 (stereo not given) | inactive
11 | C=CC1(C)CC(=O)C2(O)C(C)(O1)C(OC(C)=O)C(O)C1C(C)(C)CCC(O)C12C (stereo not given) | inactive
12 | CCN(CC)CCOC(=O)c1ccc(N)cc1 | inactive
13 | CCCNC(=O)NS(=O)(=O)c1ccc(Cl)cc1 | inactive
14 | COc1cccc(-c2cc(=O)c3ccccc3o2)c1N | inactive
15 | Nc1ccc(CCNc2ncnc3c2ncn3C2OC(CO)C(O)C2O)cc1 (stereo not given) | inactive
16 | COc1cc(/C=C(\C#N)C(=O)c2ccc(O)c(O)c2)cc(I)c1O | 16.9 µM (active)
17 | Clc1ccc(N2CCN(Cc3c[nH]c4ncccc34)CC2)cc1 | inactive
18 | NCC(O)C1CCCCCCC1 (stereo not given) | inactive
19 | OC(CN1CCC(Cc2ccc(F)cc2)CC1)c1ccc(Cl)cc1 (stereo not given) | inactive
20 | O=C1NC(c2cccc([N+](=O)[O-])c2)=CCN1c1ccccc1O | inactive

Row | Structure (SMILES) | Potency
21 | COc1ccc(-c2cc3ncc(C)n3c(Nc3ncccc3C(N)=O)n2)cc1OC | 10.7 µM (active)
22 | NCCCC(=O)O | inactive
23 | COc1cccc(C(=O)NCCN2CCN(c3ccc(Cl)cc3)CC2)c1 | inactive
24 | Cc1cccc(C2CN(C)CCc3c2cc(O)c(O)c3Cl)c1 (stereo not given) | inactive
25 | CCCOC(=O)c1c(-c2ccccc2)nc(CC)c(C(=O)SCC)c1CCC | inactive
26 | Cn1cc(C(F)(F)F)nc1-c1ccc(OCC(O)CNCCOc2ccc(O)c(C(N)=O)c2)cc1 (stereo not given) | inactive
27 | O=c1cc(-c2ccccc2F)[nH]c2cc3c(cc12)OCO3 | inactive
28 | CSC(=N)N | inactive
29 | CC(=O)NC[C@H]1CN(c2ccc(N3CCOCC3)c(F)c2)C(=O)O1 | inactive
30 | Brc1c(NC2=NCCN2)ccc2nccnc12 | inactive
31 | C=CCn1c(=O)c2c(nc(-c3ccc(S(=O)(=O)O)cc3)n2C)n(C)c1=O | inactive
32 | C=CC[C@H](N)C(=O)O | inactive
33 | COc1ccccc1N1CCN(CCCNc2c(C)c(=O)n(C)c(=O)n2C)CC1 | inactive
34 | Cc1nc(N=Nc2ccc(S(=O)(=O)O)cc2S(=O)(=O)O)c(COP(=O)(O)O)c(C=O)c1O | inactive
35 | CCN(CC)CCn1c(=O)c(Cc2ccc(OC)cc2)nc2ccccc21 | inactive
36 | NC[C@H]1O[C@@H](n2cnc3c(N)ncnc32)[C@H](O)[C@@H]1O | inactive
37 | Cc1cccc(-c2[nH]ncc2-c2ccc3ncccc3n2)n1 | inactive
38 | NC(N)=Nc1nc(CSCC/C(N)=N/S(N)(=O)=O)cs1 | inactive
39 | C=C(C)C1CC=C(C(=O)O)CC1 (stereo not given) | inactive
40 | CCOC(=O)c1cnc2c(cnn2CC)c1NN=C(C)C | inactive
